Whole data set: some 5,800 sequences, median “enrichment r” near 0.68, cut for the highest 2% near 11. The list is a sample of the results.
T1: UNK ZnF1-6 (called full-length) (human, UniProt Q9C0B0 30-357)
T1 sequence: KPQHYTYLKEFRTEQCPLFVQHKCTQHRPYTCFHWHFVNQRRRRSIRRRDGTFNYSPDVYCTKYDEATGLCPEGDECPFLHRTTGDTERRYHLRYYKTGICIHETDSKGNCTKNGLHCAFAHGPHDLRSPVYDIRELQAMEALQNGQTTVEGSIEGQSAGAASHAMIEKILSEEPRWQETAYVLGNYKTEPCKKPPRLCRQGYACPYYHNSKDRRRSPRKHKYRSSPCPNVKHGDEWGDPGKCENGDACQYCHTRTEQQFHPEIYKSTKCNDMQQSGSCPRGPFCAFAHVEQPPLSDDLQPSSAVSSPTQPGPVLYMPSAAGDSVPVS

B1: chr22:36281679:36281692:-|3pUTR|ENSG00000100345|msi1_unk|total|mutant (ssRNA)
RNA: GGGAGUUCUACAGUCCGACGAUCUCUUGUGUCUACUCCCGGACUGGGCCCGAGGGUGGUUUACCUGCACCGUUGACUCAGUACCGUUUAAAAAUCUGCCACCUGCACAGGUAUUUUUGAAAGCAAAAUAAGGUUUUCUUUUUUCAACAGAGGAUUGAGCAUCA
B2: chr7:137227872:137228000:-|3pUTR|ENSG00000105894|msi1_unk|total|mutant (ssRNA)
RNA: GGGAGUUCUACAGUCCGACGAUCGGAACAUAAAAAGGACAUCAGCAAACAGGAUCAGUUAACUAUUGCAUUUAUAUGUACCGCCGGCUUUGUAUUCAAAAAUUAUCUACCGCUAAGUACACAAUAAGCAAAAACAAAAAGAAACAACAGAGGAUUGAGCAUCA
B3: ENSG00000165476:stop:overlap|stop_codon|ENSG00000165476|stop_codon|NA|stop_codon (ssRNA)
RNA: GGGAGUUCUACAGUCCGACGAUCAAGAGGUGCGGUACGGGUCACUAAAAUACAAAGUGAAGAAACGACCACAAGUGUAUUUUUAGUCAUCUACACGUCAAAUAUCCCAAGACAGAUUAUGCUAAAUACAUCGACUUCAUCUUCCAACAGAGGAUUGAGCAUCA
B4: ENSG00000138660:stop:overlap|stop_codon|ENSG00000138660|stop_codon|NA|stop_codon (ssRNA)
RNA: GGGAGUUCUACAGUCCGACGAUCCUGUAUUAGAACUGUCUGAUUCUGGCAUAAGGCAUUCUGACACAGAUCAACAGACUCGAUAGGGUAAAAUUGUGUGACCUUGUUUAUCAGUUAUGACCAAAUGUUAAAAACCAACUAGAACAACAGAGGAUUGAGCAUCA
B5: chr3:11557161:11557262:-|3pUTR|ENSG00000144560|msi1|total|mutant (ssRNA)
RNA: GGGAGUUCUACAGUCCGACGAUCCCUCUGACUUUAUACUGUUAUUACUGCAUUUAUUAUUUGCUAUAUUAACCGCUACUAACCCGAAAUCCGAUGAAGCAAGCAUGACAGACACAGCUGUGGAGGUCACAGCUGCUCCUUUUUCAACAGAGGAUUGAGCAUCA
B6: ENSG00000198589:be:win_7201|CDS|ENSG00000198589|bound_else_gene|NA|bound_elsewhere_windowed (ssRNA)
RNA: GGGAGUUCUACAGUCCGACGAUCGAGAGUGAAUUUGUUUCCUGCCAGCUUCACCAAUGGAUUGAUCUCAUUUUUGGCUAUAAACAGCAAGGACCAGAAGCUGUCCGAGCCCUCAAUGUGUUCUAUUACUUGACCUAUGAAGGACAACAGAGGAUUGAGCAUCA

Target: T1, UNK ZnF1-6 (called full-length)
Test: nsRBNS (natural sequence RNA bind-n-seq); RBNS binding buffer (assumed for nsRBNS): 25 mM Tris pH 7.5, 150 mM KCl, 3 mM MgCl2, 0.01% Triton X-100, 500 ug/ml BSA, 20 U/ml SUPERase-In, 4 C; UNK is unkempt and MSI1 is Musashi-1; names of the RNAs are library labels; protein concentration not given here; high values mean tight binding

| Binder | binding signal |
| --- | --- |
| B1 | 0.546 enrichment R |
| B2 | 0.517 enrichment R |
| B3 | 0.648 enrichment R |
| B4 | 0.713 enrichment R |
| B5 | 0.51 enrichment R |
| B6 | 0.478 enrichment R |
